Bioassay records deposited in PubChem by National Center for Advancing Translational Sciences (NCATS).
An excerpt weighted towards active compounds, which were near 7.4% of everything screened.
HEK293 viab: cell viability loss counter-screen | HEK-293-SNCA-luc viability, GF-AFC fluorescence, 24 h | 150,000 tested, 0.12% active | Potency, µM (doses to about 57.1 µM), inactives show top-dose activity change, negative = cytotoxicity, most hits filed as cytotoxic;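 further: 0% = DMSO-treated cells and -100% = medium-only wells without cells; nearly all actives have a fitted effect of over 30% in size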
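HEK-293-SNCA-luc cells (1500/well) plated 24 h, then exposed 24 h to a dilution series; GF-AFC added 30 min at 37C, fluorescence 405/540 nm; normalised to medium-only and DMSO wells, Hill fit.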
NPR1 antag: blocks ANP-stimulated signaling of human Npr1 receptor | P16066 | Potency, µM (top dose mostly 46.3 µM), for inactives: at the highest dose activity change, negative = inhibition, hits mostly inhibitors | AID 1347048 | HEK293 hNpr1 GloSensor cGMP, ANP-stimulated luminescence | 76,000 tested, 1.6% active; calls by dose curve; further: on the % scale 0 is the no-effect control and ±100 the full control effect; nearly all actives have a fitted effect of over 60% in size
Target sequence (P16066 whole entry, looked up): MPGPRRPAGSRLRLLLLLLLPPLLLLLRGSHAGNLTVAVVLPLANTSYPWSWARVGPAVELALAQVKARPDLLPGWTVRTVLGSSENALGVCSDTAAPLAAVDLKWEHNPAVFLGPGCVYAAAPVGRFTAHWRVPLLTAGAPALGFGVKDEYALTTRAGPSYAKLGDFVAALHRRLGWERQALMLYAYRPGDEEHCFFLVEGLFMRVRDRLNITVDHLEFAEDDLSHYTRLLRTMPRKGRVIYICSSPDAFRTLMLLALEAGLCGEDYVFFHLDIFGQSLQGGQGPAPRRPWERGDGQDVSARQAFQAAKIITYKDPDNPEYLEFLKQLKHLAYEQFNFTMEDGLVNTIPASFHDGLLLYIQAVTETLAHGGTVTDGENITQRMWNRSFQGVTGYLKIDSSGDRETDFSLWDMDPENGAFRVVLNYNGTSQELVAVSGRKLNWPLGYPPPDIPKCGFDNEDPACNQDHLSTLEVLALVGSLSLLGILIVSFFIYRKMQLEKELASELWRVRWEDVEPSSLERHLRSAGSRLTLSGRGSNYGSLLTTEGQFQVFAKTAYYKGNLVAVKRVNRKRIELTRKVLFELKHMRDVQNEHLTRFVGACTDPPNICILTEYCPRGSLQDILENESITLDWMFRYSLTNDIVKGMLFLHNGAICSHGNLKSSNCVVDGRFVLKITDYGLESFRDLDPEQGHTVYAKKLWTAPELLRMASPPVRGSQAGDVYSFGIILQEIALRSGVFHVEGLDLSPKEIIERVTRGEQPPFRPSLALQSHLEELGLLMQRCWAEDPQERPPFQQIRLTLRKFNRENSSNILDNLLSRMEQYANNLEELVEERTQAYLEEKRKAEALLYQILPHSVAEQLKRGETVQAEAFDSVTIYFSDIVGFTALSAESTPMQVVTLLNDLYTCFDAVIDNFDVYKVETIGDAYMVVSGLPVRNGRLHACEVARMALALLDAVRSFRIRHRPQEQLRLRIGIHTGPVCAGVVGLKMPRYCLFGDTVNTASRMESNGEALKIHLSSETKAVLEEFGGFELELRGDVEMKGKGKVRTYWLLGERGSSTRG
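Compound pre-incubated 30 min at room temperature on GloSensor-loaded HEK293 cells stably carrying hNpr1 and the pGS-40F cGMP biosensor. Stimulation uses hNppA at 0.1 nM final; luminescence is taken at baseline and 20 min post-agonist.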
SNCA expr inh: inhibitors of alpha-synuclein (SNCA) gene expression; 140,000 tested, 0.17% active; Potency, µM (titrated, usually from 57.2 µM), without a hit: top-dose activity change, negative = inhibition, hits mostly inhibitors; HEK-293 SNCA-luciferase knock-in, luminescence, 24 h;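 further: plate controls were DMSO cells for no effect and cell-free wells for full effect; nearly all actives have a fitted effect of over 45% in size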
NIH3T3 tox: cytotoxic compounds in NIH 3T3 cells | NIH 3T3 viability, CellTiter-Glo ATP luminescence, 48-72 h | Potency, µM (series often up to 96.7 µM), inactives show at the top dose activity change, negative = cytotoxicity, hits mostly inhibitors | 94,000 tested, 4.3% active | AID 1345082; further: on the % scale 0 is the no-effect control and ±100 the full control effect; nearly all actives have a fitted effect of over 55% in size
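Cells were seeded at 400 per well, treated with pin-transferred compound, and kept 48 or 72 hr at 37 °C before CellTiter-Glo addition and luminescence imaging of cellular ATP.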
Luciferase inh: Photinus pyralis luciferase inhibition; 76,000 tested, 2.5% active; purified P. pyralis luciferase, luminescence, biochemical; Potency, µM (doses to about 115 µM), most hits filed as inhibitors; further: on the % scale 0 is the no-effect control and ±100 the full control effect; nearly all actives have a fitted effect of over 65% in size
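Purified 10nM P. pyralis luciferase with 10uM D-luciferin and 10uM ATP in 50mM Tris acetate pH 7.5, 10mM Mg acetate, 0.01% Tween-20, 0.05% BSA. qHTS titration; luminescence read by CCD imager.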
HEK293 tox: kills HEK 293 cells; HEK 293 viability, ATP luminescence (CellTiter-Glo), 48-72 h; Potency, µM (titrated, usually from 115 µM), for inactives: top-dose activity change, negative = cytotoxicity, most hits filed as inhibitors; 94,000 tested, 6.6% active; AID 1345083; further: on the % scale 0 is the no-effect control and ±100 the full control effect; nearly all actives have a fitted effect of over 60% in size
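Cells seeded first (HEK 293, 250 cells/well), then compound added by pintool. Incubation ran 48 or 72 hr at 37 degree Celsius. CellTiter-Glo was added and luminescence imaged after 10 min at room temperature.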
Npr1 antag conf: confirmation of human Npr1 natriuretic peptide receptor antagonists. Potency, µM (doses to about 57.6 µM), without a hit: at the highest dose activity change, negative = inhibition, usual class: inhibitors. shares compounds with NPR1 antag. 1,400 tested, 76% active. HEK293 hNpr1 cGMP GloSensor luminescence, ANP-stimulated. AID 1347044; calls by dose curve; further: nearly all actives have a fitted effect of over 70% in size
Npr2 selectivity: selectivity test of Npr1 antagonists against human Npr2. shares compounds with NPR1 antag. 1,400 tested, 67% active. Potency, µM (series often up to 57.6 µM), for the others: at the top dose activity change, negative = inhibition, hits mostly inhibitors. HEK293 hNpr2 GloSensor cGMP luminescence, CNP-stimulated; calls by dose curve; further: nearly all actives have a fitted effect of over 70% in size
FLuc counter: FLuc enzyme inhibition, Npr1 counter-screen; AID 1347047; 1,400 tested, 0.7% active; Potency, µM (titrated, usually from 57.6 µM), without a hit: at the highest dose activity change, negative = inhibition, usual class: inhibitors; shares compounds with NPR1 antag; purified FLuc enzyme, luminescence, Km substrate; further: series mostly up to about 58 µM; 0% is about no effect
GloSensor ctrl: reduces cGMP signal in GloSensor control cells | AID 1347051 | Potency, µM (doses to about 57.6 µM), for inactives: at the top dose activity change, negative = inhibition, most hits filed as inhibitors | shares compounds with NPR1 antag | 1,400 tested, 69% active | HEK293 GloSensor cGMP, SNP-stimulated, luminescence; calls by dose curve; further: on the % scale 0 is the no-effect control and ±100 the full control effect; nearly all actives have a fitted effect of over 70% in size
* hit, by the source's call; i = inactive; ? = inconclusive; / = not tested or not shown; [ ] = remark or other dose. Unless noted, the call rests on the fitted dose curve; in most records, active means well fitted curve in the direction sought with a large enough effect; inconclusive means small, poorly fitted or top-dose-only effect, or another doubt; inactive means no such curve, though single readings can be large; an effect the other way counts as inactive or inconclusive. Potency means the concentration at half of the fitted maximal effect.

SMILES | HEK293 viab | NPR1 antag | SNCA expr inh | NIH3T3 tox | Luciferase inh | HEK293 tox | Npr1 antag conf | Npr2 selectivity | FLuc counter | GloSensor ctrl
CC(=O)NC1(C)CCCN(c2ccc(Oc3ccccc3)cc2)C1 (stereo not given) | -19%[87.6 µM] | 18µM* | 83%[87.6 µM] | ? | i | ? | 20µM* | 20µM* | ? | 16µM*
N#Cc1cccnc1N1CCC(CO)(Cc2ccccc2C(F)(F)F)CC1 | 5% | ? | -9% | ? | i | ? | 22µM* | 17µM* | -2% | -18%
CCOc1ccccc1NC(=O)c1nc(S(=O)(=O)Cc2cccc(C)c2)ncc1Cl | -3% | / | 6% | / | / | / | / | / | / | /
COCC(=O)N1CCC2(CC1)CCN(Cc1cccs1)c1ccccc1O2 | -7% | -1% | 3% | ? | i | ? | / | / | / | /
CCOc1ccc(-c2cc3c(=O)n(CCNC(=O)c4ccc(OC)cc4)ccn3n2)cc1 | -3% | -20% | 55% | -8% | i | -1% | / | / | / | /
COc1ccc(-c2noc(CC3CCN(C(=O)c4ccc5c(c4)OCO5)CC3)n2)cc1 | ? | 2.8µM* | -3% | ? | i | ? | 5.4µM* | 6.1µM* | 1% | 4.8µM*
FC(F)(F)c1cccc2c(N3CCOC(C(F)(F)F)C3)ccnc12 (stereo not given) | -1% | 10µM* | -9% | -46% | i | ? | 24µM* | ? | 4% | 19µM*
O=C(Nc1ccc(Cl)cc1Cl)c1cnn2ncccc12 | 7%[87.6 µM] | 3%[70.6 µM] | 14%[87.6 µM] | -23%[138 µM] | i | ? | / | / | / | /
O=C(NCc1ccc(F)cc1)C1CCCCN1Cc1ccc(-c2cccs2)cc1 (stereo not given) | 1%[12.5 µM] | / | -13% | ? | / | ? | / | / | / | /
CC(C)(C)c1ccc(-c2cc(C[C@H]3CNCC[C@H]3CC(=O)Nc3ccccc3)no2)cc1 | -3%[87.6 µM] | -10%[70.6 µM] | 5%[87.6 µM] | ? | i | ? | / | / | / | /
CN1C[C@@H](NC(=O)c2ccc3c(c2)OCO3)C[C@H]1c1nc(-c2ccc(Cl)cc2)no1 | ? | 35µM* | -31%[87.6 µM] | 79µM* | i | 50µM* | 28µM* | 31µM* | -28%[86.2 µM] | 25µM*
COc1ccc(-c2noc(CC3CCN(C(=O)Cc4cccc(C)c4)CC3)n2)cc1 | -28% | 13µM* | ? | ? | i | 40µM* | 22µM* | 19µM* | 4% | 17µM*
COc1ccc(Nc2ccnc(N3CCCC(C(=O)NCCc4ccc(Cl)cc4)C3)n2)cc1 (stereo not given) | -9%[12.5 µM] | / | 0% | ? | / | ? | / | / | / | /
O=C1NCCC[C@@H]1NC(=O)[C@H]1CN(C(=O)c2ccccc2)CCN1S(=O)(=O)c1ccc(F)cc1 | 7% | 0% | ? | -1% | i | i | / | / | / | /
CN(C)c1cc(=O)c2ccnc(-c3ccccc3Oc3ccccc3)c2o1 | 7%[87.6 µM] | 1%[70.6 µM] | 111%[87.6 µM] | ? | i | ? | / | / | / | /
COCC1CN(C)CC12CCN(S(=O)(=O)Cc1ccc(F)cc1)CC2 (stereo not given) | -22% | -7% | -24% | ? | i | ? | / | / | / | /
COCCN1CC(CO)C2(CCN(C(=O)c3cc(Cl)ccc3OC)CC2)C1 (stereo not given) | 0%[12.5 µM] | 1% | 21% | 0% | i | ? | / | / | / | /
Cc1cc(Cl)ccc1-n1nc(C)c([C@@H]2C=C[C@@H](NC(=O)CCCC(=O)O)C2)c1C | -6%[87.6 µM] | -2%[70.6 µM] | -12%[87.6 µM] | -7%[174 µM] | ? | 0%[172 µM] | / | / | / | /
Cn1c(C(=O)NCCCc2nnc(N)s2)cc(=O)n(C)c1=O | -6% | 1% | 76% | -23% | i | -25% | / | / | / | /
COc1cc(Cl)ccc1C(=O)N1CCN(c2cc(-c3cccs3)[nH]n2)CC1 | -13% | 11µM* | ? | ? | i | 25µM* | 19µM* | 19µM* | 2% | 17µM*
O=C(c1ccc(F)c(Cl)c1)N1CCC(n2cc(-c3nc(-c4ccccc4)no3)nn2)CC1 | -4% | 13µM* | 45% | ? | i | ? | 24µM* | 22µM* | -20% | 22µM*
COc1cccc(NC(=O)C2(C)CCc3cnc(N4CCOCC4)nc32)c1 (stereo not given) | -10%[87.6 µM] | 2%[70.6 µM] | -11%[87.6 µM] | ? | i | ? | / | / | / | /
COc1ccc(CC(=O)NC2CCN(c3cc(-c4ccc(F)cc4)[nH]n3)C2)cc1OC (stereo not given) | 1% | 13µM* | 5% | ? | i | ? | 22µM* | 22µM* | -1% | 24µM*
CN(C)c1cccc(C(=O)N2CCC(OCCOc3ccc(F)cc3)CC2)c1 | -9% | 13µM* | 22% | ? | i | ? | 24µM* | 24µM* | -16% | 22µM*
Cc1cccc(-c2cccc(CN3CCC(NC(=O)c4cccnc4)CC3)c2)c1 | 10% | / | -20% | ? | / | ? | / | / | / | /
CCC(CC)n1nc(C)cc1NC(=O)CCCn1cnc2ccccc2c1=O | 5% | 3% | 4% | -4% | i | -3% | / | / | / | /
COc1ccccc1N1CCN(C(=O)C[C@@H]2CCNC[C@@H]2Cc2cc(CN3CCOCC3)on2)CC1 | 4% | 1% | 25% | -7% | i | -7% | / | / | / | /
